Consider five compounds from PubChem BioAssay.

Each structure is given as a SMILES string. Active and inactive are the calls of the source.

For assay [1], the system named is Plasmodium falciparum Sir2 (PF13_0152, Sir2A). The assay can be described thus: Plasmodium falciparum Sir2A binding compounds – biochemical, small-molecule microarray, 635 nm fluorescence, primary screen (AID 1098).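 Further: score merges spot fluorescence intensity with its signal-to-noise ratio.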 The settings on record: fluorescence 635 nm, higher = more signal.
Assay [2] in a line: probe aDKK1 binding to arrayed compounds – biochemical, biotinylated probe, 635/667 nm fluorescence, primary screen (AID 1099).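 Further: score merges 667nm spot fluorescence with signal to noise across triplicate slides.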 Conditions: small-molecule microarray, higher = more signal.
A short description of assay [3]: probe aCHRDL2 binding to arrayed compounds – biochemical, biotinylated probe, 635/667 nm fluorescence, primary screen (AID 1100). Conditions: small-molecule microarray, higher = more signal.
Assay [4] can be described thus: change in splice reporter luminescence, either direction, cell-based, HEK293, spliceosome inhibition project, primary screen (AID 1101).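 Further: HEK293 cells carrying a splicing-competent luciferase reporter gene; test concentration not given here.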 Conditions: HEK293 splicing luciferase reporter, 24 h, higher = more signal, called active from +8 up or from −8 down.
The target of assay [5] is Fibroblast growth factor 10 (Homo sapiens) (UniProt O15520). The assay can be described thus: compounds binding fibroblast growth factor 10 – biochemical, small-molecule microarray, 635 nm fluorescence, primary screen (AID 1102). The settings on record: FGF10 binding, fluorescence 635 nm, higher = more signal.
Chain of Fibroblast growth factor 10 (Homo sapiens) (O15520 whole entry, looked up): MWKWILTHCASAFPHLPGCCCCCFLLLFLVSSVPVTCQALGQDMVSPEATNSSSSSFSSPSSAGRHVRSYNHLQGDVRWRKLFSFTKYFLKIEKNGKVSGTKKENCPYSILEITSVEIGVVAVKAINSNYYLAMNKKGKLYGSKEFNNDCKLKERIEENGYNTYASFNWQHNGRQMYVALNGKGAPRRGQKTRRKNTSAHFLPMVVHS
For assay [6], the system named is glycogen synthase kinase-3 (GSK3A per assay name; protocol says GSK3B). The assay can be described thus: compounds binding glycogen synthase kinase-3 – biochemical, small-molecule microarray, 635 nm fluorescence, GSK3A, primary screen (AID 1103). Further: the record names both GSK3A and GSK3B. The settings on record: fluorescence 635 nm, higher = more signal.
The target of assay [7] is Epidermal growth factor receptor (Homo sapiens) (UniProt P00533). The assay can be described thus: compounds binding epidermal growth factor receptor – biochemical, small-molecule microarray, 635 nm fluorescence, primary screen (AID 1104).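 Further: score merges 667 nm emission intensity with spot signal to noise over triplicate slides.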 The settings on record: EGFR binding, higher = more signal.
Chain of Epidermal growth factor receptor (Homo sapiens) (P00533 whole entry, looked up): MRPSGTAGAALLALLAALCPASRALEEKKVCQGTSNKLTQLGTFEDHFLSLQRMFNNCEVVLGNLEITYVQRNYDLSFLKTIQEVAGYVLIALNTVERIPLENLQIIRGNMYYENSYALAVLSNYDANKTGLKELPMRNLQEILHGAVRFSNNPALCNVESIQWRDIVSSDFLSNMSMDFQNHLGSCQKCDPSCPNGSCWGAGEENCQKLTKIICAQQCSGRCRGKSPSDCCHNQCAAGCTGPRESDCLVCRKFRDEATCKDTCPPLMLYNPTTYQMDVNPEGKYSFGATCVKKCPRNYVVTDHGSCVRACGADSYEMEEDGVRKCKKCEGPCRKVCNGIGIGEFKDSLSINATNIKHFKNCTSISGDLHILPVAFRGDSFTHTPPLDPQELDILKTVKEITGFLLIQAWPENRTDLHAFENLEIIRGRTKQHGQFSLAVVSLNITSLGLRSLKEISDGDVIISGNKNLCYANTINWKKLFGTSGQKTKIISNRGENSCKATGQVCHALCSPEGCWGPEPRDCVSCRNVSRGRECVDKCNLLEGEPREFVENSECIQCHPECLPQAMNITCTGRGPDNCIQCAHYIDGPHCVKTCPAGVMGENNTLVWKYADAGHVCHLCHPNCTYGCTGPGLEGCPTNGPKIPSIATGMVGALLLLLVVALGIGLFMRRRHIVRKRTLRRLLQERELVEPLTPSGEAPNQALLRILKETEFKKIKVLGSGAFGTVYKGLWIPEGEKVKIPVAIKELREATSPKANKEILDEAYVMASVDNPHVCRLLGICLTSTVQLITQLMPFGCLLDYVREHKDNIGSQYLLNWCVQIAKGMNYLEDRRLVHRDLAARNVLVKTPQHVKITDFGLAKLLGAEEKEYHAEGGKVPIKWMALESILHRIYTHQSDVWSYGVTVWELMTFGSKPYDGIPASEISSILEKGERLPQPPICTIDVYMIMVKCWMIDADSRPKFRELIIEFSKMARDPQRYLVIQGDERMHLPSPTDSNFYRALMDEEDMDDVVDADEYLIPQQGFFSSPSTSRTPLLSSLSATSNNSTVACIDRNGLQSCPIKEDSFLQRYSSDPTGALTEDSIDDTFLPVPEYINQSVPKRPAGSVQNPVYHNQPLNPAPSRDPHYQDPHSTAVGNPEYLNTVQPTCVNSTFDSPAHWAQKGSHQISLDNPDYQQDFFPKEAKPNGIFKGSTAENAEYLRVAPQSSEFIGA
For assay [8], the target named is Follistatin-related protein 3 (Homo sapiens) (UniProt O95633). The assay can be described thus: compounds binding follistatin-related protein 3 – biochemical, small-molecule microarray, 635 nm fluorescence, primary screen (AID 1105).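 Further: score merges emission near 667 nm and signal to noise per printed spot across three slides.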 The settings on record: FSTL3 binding, higher = more signal.
Chain of Follistatin-related protein 3 (Homo sapiens) (O95633 whole entry, looked up): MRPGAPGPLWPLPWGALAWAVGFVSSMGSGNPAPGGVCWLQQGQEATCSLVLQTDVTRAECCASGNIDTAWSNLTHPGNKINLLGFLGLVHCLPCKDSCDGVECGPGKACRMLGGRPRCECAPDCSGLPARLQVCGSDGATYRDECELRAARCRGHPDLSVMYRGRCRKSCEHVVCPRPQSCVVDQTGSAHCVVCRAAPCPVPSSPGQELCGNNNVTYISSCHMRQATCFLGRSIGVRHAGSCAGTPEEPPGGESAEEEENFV
Assay [9] deals with Dickkopf-related protein 1 (Homo sapiens) (UniProt O94907). The assay can be described thus: small molecules binding DKK1 protein – biochemical, small-molecule microarray, 635 nm fluorescence scan, primary screen (AID 1106).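 Further: score merges emission near 667 nm with signal to noise over three replicate slides.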 Conditions: higher = more signal.
Chain of Dickkopf-related protein 1 (Homo sapiens) (O94907 whole entry, looked up): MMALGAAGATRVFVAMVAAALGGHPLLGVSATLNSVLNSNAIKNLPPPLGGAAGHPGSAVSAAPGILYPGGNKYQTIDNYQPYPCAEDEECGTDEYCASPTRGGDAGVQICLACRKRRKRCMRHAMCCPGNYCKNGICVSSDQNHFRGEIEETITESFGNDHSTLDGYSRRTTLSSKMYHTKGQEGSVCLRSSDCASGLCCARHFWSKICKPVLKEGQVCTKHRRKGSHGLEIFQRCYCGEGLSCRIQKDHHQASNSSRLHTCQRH
Assay [10] relates to Inhibin beta A chain (activin A). The assay can be described thus: small molecules binding activin A – biochemical, small-molecule microarray, 635 nm fluorescence scan, primary screen (AID 1107).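 Further: mouse activin A protein probed at 4.33 µg/mL on printed slides; score merges bound-protein fluorescence near 667 nm with spot signal-to-noise.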 Conditions: INHBA, higher = more signal.
Assay [11] has as its system Human papillomavirus type 1a protein E7 (residues 44-93). The assay can be described thus: small molecules binding HPV E7 44-93 – biochemical, small-molecule microarray, residues 44-93, 635 nm fluorescence, primary screen (AID 1108).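 Further: E7 fragment applied at 1 µg/mL in TBST for 1 h at 4 C; score combines spot fluorescence with its signal to noise ratio.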 Conditions: fluorescence 635 nm, higher = more signal.
Assay [12] in a line: hepatitis C replication reporter changes, two-sided – Huh7 cells, luciferase reporter, HCV replication inhibitor project, primary screen (AID 1109).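 Further: huh7 hepatoma cells harbouring a luciferase neomycin HCV replicon reporter; luciferase luminescence as measure of HCV replicon replication; test concentration not given here.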 Conditions: Huh7 HCV replicon luciferase reporter, 48 h; higher = more signal. For orientation: In a reporter assay the amount or activity of a reporter protein is the signal.
For assay [13], the target named is Left-right determination factor 2 (Homo sapiens) (UniProt O00292). The assay can be described thus: small molecules binding LEFTY2 protein – biochemical, small-molecule microarray, 635 nm fluorescence scan, primary screen (AID 1110). Conditions: higher = more signal.
Chain of Left-right determination factor 2 (Homo sapiens) (O00292 whole entry, looked up): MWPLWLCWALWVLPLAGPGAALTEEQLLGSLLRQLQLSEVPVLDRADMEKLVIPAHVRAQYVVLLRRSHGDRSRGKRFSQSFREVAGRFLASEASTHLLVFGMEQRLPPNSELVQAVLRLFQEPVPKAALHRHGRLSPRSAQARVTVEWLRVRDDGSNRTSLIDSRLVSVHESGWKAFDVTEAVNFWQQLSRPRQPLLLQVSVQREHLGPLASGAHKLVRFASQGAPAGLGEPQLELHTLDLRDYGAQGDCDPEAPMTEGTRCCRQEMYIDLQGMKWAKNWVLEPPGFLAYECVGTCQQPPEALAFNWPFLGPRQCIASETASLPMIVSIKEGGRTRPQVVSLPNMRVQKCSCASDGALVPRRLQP
Assay [14] has as its target Calmodulin-1 (Homo sapiens) (UniProt P0DP23). The assay can be described thus: small molecules binding calmodulin-1 with EGTA – biochemical, small-molecule microarray, Cy5-labelled CALM1, profiling panel (AID 1111).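 Further: labelled calmodulin applied in Tris saline Tween buffer holding calcium plus EGTA and DTT.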 Conditions: Cy5-CALM1 binding fluorescence, higher = more signal.
For assay [15] the target is unchanged. The assay can be described thus: small molecules binding Ca-loaded calmodulin-1 – biochemical, small-molecule microarray, Cy5-labelled CALM1, plus calcium, artefact control for SMM control-protein annotation, profiling panel (AID 1112).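 Further: score merges spot fluorescence with signal to noise from triplicate slides.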 Conditions: Cy5-CALM1 binding fluorescence, higher = more signal.
A short description of assay [16]: probe aWnt5a binding to arrayed compounds – biochemical, biotinylated probe, 635/667 nm fluorescence, primary screen (AID 1113).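 Further: score merges 667 nm fluorescence intensity with signal-to-noise per printed feature.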 The settings on record: small-molecule microarray, higher = more signal.
The nature of assay [17]: probe aShh binding to arrayed compounds – biochemical, biotinylated probe, 635/667 nm fluorescence, primary screen (AID 1114).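 Further: probe is biotin-labelled aShh protein from a stem cell growth factor screen; measures binding of labelled protein to compounds printed on the slide; score merges feature fluorescence at 667 nm with signal-to-noise.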 Conditions: small-molecule microarray, higher = more signal.
Assay [18] can be described thus: probe aNog binding to arrayed compounds – biochemical, biotinylated probe, 635/667 nm fluorescence, primary screen (AID 1115).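 Further: probe is biotinylated aNog protein used at 0.15 µg/mL for 1 h at 4 C; z-score combines 667 nm fluorescence of each spot with its signal to noise.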 The settings on record: small-molecule microarray, higher = more signal.
Assay [19] addresses Torsin-1A-interacting protein 1 (Homo sapiens) (UniProt Q5JTV8). The assay can be described thus: compound microarray binding of lysate hLAP1 – cell lysate, small-molecule microarray, COS7 lysate, 635/667 nm fluorescence, primary screen (AID 1116). Conditions: 635 nm fluorescence, higher = more signal.
The target in assay [20] is Alpha-bungarotoxin (Bungarus multicinctus) (UniProt P60615). The assay can be described thus: compounds binding labelled alpha-BTX control protein – biochemical, small-molecule microarray, Alexa647 label, 635/667 nm fluorescence, artefact control for SMM control protein annotation, profiling panel (AID 1117). Conditions: alpha-BTX-A647 binding fluorescence, higher = more signal.
Chain of Alpha-bungarotoxin (Bungarus multicinctus) (P60615 whole entry, looked up): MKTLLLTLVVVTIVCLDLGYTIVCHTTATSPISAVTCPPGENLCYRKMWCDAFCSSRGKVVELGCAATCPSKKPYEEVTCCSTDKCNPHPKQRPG

Chain of Torsin-1A-interacting protein 1 (Homo sapiens) (Q5JTV8 whole entry, looked up): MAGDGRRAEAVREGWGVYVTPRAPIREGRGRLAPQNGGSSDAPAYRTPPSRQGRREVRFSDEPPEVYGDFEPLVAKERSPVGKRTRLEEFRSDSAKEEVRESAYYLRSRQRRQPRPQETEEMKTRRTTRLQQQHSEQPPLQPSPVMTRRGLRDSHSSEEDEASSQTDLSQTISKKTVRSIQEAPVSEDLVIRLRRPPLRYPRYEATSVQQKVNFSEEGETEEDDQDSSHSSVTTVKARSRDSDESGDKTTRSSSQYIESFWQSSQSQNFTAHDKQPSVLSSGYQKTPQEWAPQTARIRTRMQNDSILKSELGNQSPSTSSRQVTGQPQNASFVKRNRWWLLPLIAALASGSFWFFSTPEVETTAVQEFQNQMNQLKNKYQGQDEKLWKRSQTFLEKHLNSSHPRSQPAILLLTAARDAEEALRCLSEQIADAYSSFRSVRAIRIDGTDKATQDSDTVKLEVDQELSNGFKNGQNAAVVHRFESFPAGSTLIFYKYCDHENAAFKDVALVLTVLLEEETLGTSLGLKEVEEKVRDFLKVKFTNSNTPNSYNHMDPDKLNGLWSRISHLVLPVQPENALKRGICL

For `CC(C)C(=C=CC[C@H](O)c1cccc(OCCO)c1)C[C@H](O)c1cc(Cl)cc(Cl)c1O`, the composite z-score in [1] was 0.507; in [2] it was -0.217; in assay [3], 0.0419; in assay [5], 1.43; in assay [6], 0.0728; in assay [7], -0.388. Besides, the composite z-score is 0.544 in assay [8]; -0.0693 in assay [9]; 0.346 in assay [10]; 0.851 in [11]; 0.155 in [13]; -0.0005 in assay [14]. Besides, the composite z-score in assay [15] is -0.698; in [16], -0.126; in assay [17], 0.23; in [18], 0.0083; in assay [19] it was 0.488; in [20], 0.986. The z-score in assay [4] was -0.747 (inactive); in [12], -0.583.
Take `COc1ccc([Si](C)(C)[C@H]2[C@H](CCn3cc([C@H](O)c4ccccc4)nn3)O[C@@]3(C(=O)N(Cc4ccc(N5C(=O)c6cccc7cccc5c67)cc4)c4ccccc43)[C@@H]2C)cc1`: the composite z-score is 0.93 in [1]; 0.0396 in [2]; 0.538 in [3]; 0.324 in assay [5]; -0.509 in assay [6]; -0.775 in [7]. Further, the composite z-score in [8] is -0.617; in assay [9], -0.858; in [10], -1.13; in [11] it was 0.0891; in [13], -0.638; in assay [14] it was 0.103. Besides, the composite z-score was 0.0758 in [15]; -0.131 in [16]; -0.154 in [17]; -0.0065 in assay [18]; 0.112 in assay [19]; 0.0628 in assay [20]. The z-score in [4] is -0.64 (inactive); in assay [12], -2.6.
Consider `COc1ccc([Si](C)(C)[C@@H]2[C@@H](CCn3cc([C@H](O)c4ccccc4)nn3)O[C@]3(C(=O)N(Cc4ccc(N5CCC5=O)cc4)c4ccccc43)[C@H]2C)cc1`, for which the composite z-score in assay [1] was 0.453; in assay [2] it was -0.213; in [3], -0.0321; in assay [5], 0.137; in assay [6], -0.364; in [7] it was -0.167. The composite z-score in assay [8] is -0.0461; in [9], 0.135; in assay [10], 0.632; in [11], -0.222; in [13], -0.309; in [14], -0.185. Further, the composite z-score in assay [15] was -0.0351; in assay [16] it was -0.217; in assay [17] it was -0.191; in assay [18], 0.318; in [19] it was 0.0139; in assay [20], -0.0352. The z-score in [4] is -0.619 (inactive); in assay [12], -2.06.
As to `CN1C(=O)C2C=CC(C(O)c3cccc4ccccc34)N(N3CCCCC3)C2C1=O` (stereo not given), the composite z-score in [1] was 1.52; in assay [2] it was 1.11; in assay [3] it was 1.21; in assay [5], 0.595; in assay [6] it was 1.31; in assay [7], 0.396. For the same compound, the composite z-score was determined as 1.09 in [8]; 0.353 in assay [9]; 0.784 in assay [10]; 0.817 in assay [11]; 0.349 in assay [13]; 2.23 in assay [14]. The composite z-score is 1.02 in assay [15]; -0.027 in [16]; -0.0055 in assay [17]; 1.04 in assay [18]; 2.45 in assay [19]; 1.67 in [20]. Besides, the figures for the z-score in [4] and in assay [12] were 1.81 (inactive) and -0.474, respectively.
Take `C[C@@H]1ON(c2ccc(C(=O)OC(C)(C)C)cc2)[C@H](c2ccc(O)cc2)[C@H]1C(=O)N1C(=O)OC[C@H]1Cc1ccccc1`: the composite z-score was 0.632 in assay [1]; 0.0187 in [2]; -0.369 in assay [3]; 0.663 in assay [5]; 1.06 in assay [6]; 0.365 in [7]. Moreover, the composite z-score was 0.431 in [8]; 0.449 in assay [9]; -0.0851 in assay [10]; 0.606 in [11]; 0.545 in [13]; 1.35 in [14]. In addition, the composite z-score in [15] is 0.307; in assay [16], 0.0215; in [17], -0.138; in assay [18], 0.495; in assay [19], 0.848; in [20], 0.485. Moreover, the z-score in assay [4] is 0.121 (inactive); in [12] it was -3.77.
